Compounds with a hit are over-represented: about 19% of the library has one in this group of screens.
TDP1 inh = TDP1 (human) enzyme inhibition | recombinant TDP1, AlphaScreen DNA substrate cleavage | Potency, µM (top dose mostly 130 µM), without a hit: at the highest dose activity change, negative = inhibition, hits mostly inhibitors | 350,000 compounds, 0.28% hits; further: potency means the concentration at half of the fitted maximal effect; nearly all actives have a fitted effect of over 40% in size
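E. coli-derived human Tdp1, 1 nM final. Cpd preinc 15 min RT; substrate 15 nM final, 5 min RT; AS bead mix 10 ug/ml final, 10 min RT. Signal loss = tyrosine-FITC cleavage. No-enzyme wells = max signal.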
TDP1 cell CPT = growth inhibition of DT40 Tdp1-/-;hTDP1 cells with camptothecin (screen for TDP1 inhibitors); chicken DT40 Tdp1-/-;hTDP1 cells + 20 nM CPT, ATP luminescence, 48 h; Potency, µM (titrated, usually from 46.2 µM), for inactives: at the highest dose activity change, negative = growth inhibition, hits mostly inhibitors; 420,000 compounds, 12% hits; further: potency means the concentration at half of the fitted maximal effect; nearly all actives have a fitted effect of over 55% in size
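Chicken DT40 Tdp1-/- cells complemented with human TDP1, 400 cells/well, exposed to compounds plus 20 nM camptothecin for at least 48 h at 37 C; viability read as ATP content by CellTiter-Glo luminescence.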
ELG1 repair inh = blocks ELG1-dependent DNA repair in HEK293T cells; Potency, µM (titrated, usually from 46.1 µM), without a hit: at the top dose activity change, negative = inhibition, most hits filed as inhibitors; 330,000 compounds, 2.3% hits; HEK293T ELG1-luciferase reporter, luminescence, 16 h; DNA damage induced by 5-fluorouridine; AID 504467; further: potency means the concentration at half of the fitted maximal effect; nearly all actives have a fitted effect of over 55% in size
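5-Fluorouridine DNA damage + compound/DMSO, 2,000 cells/well, 16 h, 37 °C/5% CO2. ONE-Glo, 30 min RT, luminescence. Readout = decrease in reporter signal.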
Giardia killer = Giardia lamblia killing. Giardia lamblia trophozoite viability. activity change, % at 7.66 µM, hits read low. 340,000 compounds, 0.15% hits. AID 540267; in the data active means activity change below about -80%; inconclusive means between about -30% and that limit;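 further: parasites exposed to compound for two days anaerobically before the ATP read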
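ATP-content bioluminescence gauges trophozoite survival. Cells (100/well) receive compound and incubate anaerobically for 48 hrs at 37 deg C; detection reagent follows for 15-30 min at room temperature.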
DT40 TDP1 no CPT = qHTS for Inhibitors of human tyrosyl-DNA phosphodiesterase 1 (TDP1): qHTS in cells in absence of CPT | Potency, µM (titrated, usually from 46.2 µM), without a hit: at the highest dose activity change, negative = growth inhibition, hits mostly inhibitors | DT40 Tdp1-/- hTDP1 cells, no CPT, ATP luminescence, 48 h | 420,000 compounds, 15% hits; further: potency means the concentration at half of the fitted maximal effect; nearly all actives have a fitted effect of over 55% in size
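Seeded 400 DT40-hTDP1 cells/well (vehicle DMSO, no 20 nM CPT); pinned compounds; ≥48 hr at 37 °C; CellTiter-Glo luminescence as viability measure.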
IL-1B inflam inh = inflammasome signaling inhibition, IL-1 beta readout; 360,000 compounds, 4.7% hits; activity change, % at 57.5 µM; THP-1 LPS/ATP IL-1B secretion, AlphaLISA, 16 h; hits give low values; in the data active means activity change below about -50%; inconclusive means mostly about -30% to -49%
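THP-1 cells pretreated 1 hr with compounds (up to 57.5 uM final), then stimulated with LPS (250 ng/mL final) plus ATP (1.25 mM final); secreted IL-1B measured by AlphaLISA after 16 hr, decreased signal indicating inhibition.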
* hit, by the source's call; [ ] = remark or other dose. Unless noted, the call rests on the fitted dose curve; in most records, active means well fitted curve in the direction sought with a large enough effect; inconclusive means small, poorly fitted or top-dose-only effect, or another doubt; inactive means no such curve, though single readings can be large; an effect the other way counts as inactive or inconclusive. On the % scale 0 is the no-effect control and ±100 the full control effect.

For CCOc1cccc(C2C=C(c3ccc4c(c3)OCO4)NC(c3ccc(Cl)cc3)N2)c1O (centres undefined) the results were TDP1 inh 2%, TDP1 cell CPT 10µM*, Giardia killer -19 and DT40 TDP1 no CPT 13µM*.
Cc1cc(=O)c2ccc(Cl)cc2[nH]1 was read as TDP1 inh 4%[234 µM], TDP1 cell CPT -9%, ELG1 repair inh -25%, Giardia killer 14, DT40 TDP1 no CPT -21% and IL-1B inflam inh 65.
`O=C(COC(=O)c1nc(Cl)ccc1Cl)c1ccc[nH]1` gave TDP1 inh 1%, TDP1 cell CPT 2%, ELG1 repair inh 28%, Giardia killer inconclusive, DT40 TDP1 no CPT -12% and IL-1B inflam inh 8.
For C=CCC1(CC=C)CCCN1C(=O)C1CCC(=O)N(Cc2ccc(Cl)cc2)C1 (centres undefined) the results were TDP1 cell CPT 10µM*, DT40 TDP1 no CPT 8.2µM* and IL-1B inflam inh 8.
Screening COc1ccc(/C=C2\CCCc3c2nc2ccccc2c3C(=O)OCC(=O)c2c(N)n(C)c(=O)n(C)c2=O)cc1 returned TDP1 inh 0% and ELG1 repair inh 3.3µM*.
Screening CC(C)C1=CC2=CC[C@@H]3[C@](C)(CCC[C@@]3(C)C(=O)O)[C@H]2CC1 returned TDP1 inh 4%, TDP1 cell CPT -8% and DT40 TDP1 no CPT -5%.
CC(C)C1C(=O)N(Cc2cn(CCC3OCCCO3)nn2)CCS(=O)(=O)N1Cc1ccc(-c2ccc(Cl)c(Cl)c2)cc1 (centres undefined) was read as TDP1 cell CPT 23µM*, DT40 TDP1 no CPT 18µM* and IL-1B inflam inh -80*.
CS(=O)(=O)c1ccc(S(=O)(=O)N2CCC(CO)(CCCc3ccccc3)CC2)cc1 was read as TDP1 inh 4%, TDP1 cell CPT inconclusive, ELG1 repair inh inconclusive, Giardia killer -6, DT40 TDP1 no CPT inconclusive and IL-1B inflam inh 16.
Screening CN(C)c1ccc2c(O)cc(=O)n(C)c2c1 returned TDP1 inh -2%, TDP1 cell CPT 15µM*, ELG1 repair inh 9%, Giardia killer 11, DT40 TDP1 no CPT 16µM* and IL-1B inflam inh 33.
O=C(CSc1nnc(-c2ccc(Br)cc2)o1)N1CCN(C(=O)c2ccco2)CC1 was read as TDP1 inh 6%, TDP1 cell CPT inconclusive, ELG1 repair inh 23µM*, Giardia killer 12, DT40 TDP1 no CPT 18µM* and IL-1B inflam inh 13.
CCNC(=S)N/N=C/c1cn(Cc2ccccc2F)c2ccccc12 was read as TDP1 inh -5%, TDP1 cell CPT 6.5µM*, ELG1 repair inh -16%, Giardia killer 8, DT40 TDP1 no CPT 5.8µM* and IL-1B inflam inh -19.
Screening COc1cc([N+](=O)[O-])ccc1NC(=O)Nc1ccc2c(c1)OCCO2 returned TDP1 inh 5%, TDP1 cell CPT inconclusive, ELG1 repair inh 4%, Giardia killer -17 and DT40 TDP1 no CPT inconclusive.
`CCc1ccccc1N(CC(=O)NC(C)(C)CC)C(=O)CCC(=O)Nc1nccs1` gave TDP1 inh 4%, TDP1 cell CPT -14%, ELG1 repair inh -5%, Giardia killer -8, DT40 TDP1 no CPT -11% and IL-1B inflam inh 11.
`CCCS(=O)(=O)N1CCC(Cc2ccc(OC)cc2)(C(=O)OCC)CC1` gave TDP1 inh 2%, TDP1 cell CPT inconclusive, ELG1 repair inh inconclusive, Giardia killer 7, DT40 TDP1 no CPT inconclusive and IL-1B inflam inh 11.
For CCOC(=O)NC(Nc1ccc(OC)cc1)(C(F)(F)F)C(F)(F)F the results were TDP1 inh 5%, TDP1 cell CPT -6%, ELG1 repair inh inconclusive, Giardia killer -14, DT40 TDP1 no CPT 2% and IL-1B inflam inh 14.
